Screening data deposited in PubChem BioAssay by National Center for Advancing Translational Sciences (NCATS).
The list is not random: actives were taken first. Their share in the collection is about 17%.
DT40 TDP1 no CPT: qHTS for Inhibitors of human tyrosyl-DNA phosphodiesterase 1 (TDP1): qHTS in cells in absence of CPT; Potency, µM (series often up to 46.2 µM), inactives show at the top dose activity change, negative = growth inhibition, actives largely listed as inhibitors; AID 686978, 2013; DT40 Tdp1-/- hTDP1 cells, no CPT, ATP luminescence, 48 h; hit rate 15% among 420,000; also: % is scaled to controls: 0 for no effect and ±100 for the full control effect; nearly all actives have a fitted effect of over 55% in size
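Compound effects on proliferation are scored in DT40 Tdp1-/-;hTDP1 cells in the absence of CPT. ATP levels (CellTiter-Glo luminescence) are recorded after a ≥48 hr, 37 °C incubation.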
TGFb SMAD3 inh: blocks TGF-b signaling. hit rate 1.2% among 410,000. AID 588855. HepG2 CAGA-GFP TGF-b/SMAD3 reporter, GFP fluorescence, 18 h; TGF-beta stimulated, 500 pg/mL final. Potency, µM (top dose mostly 46.1 µM), inactives show at the highest dose activity, negative = inhibition, actives largely listed as inhibitors; also: % is scaled to controls: 0 for no effect and ±100 for the full control effect; nearly all actives have a fitted effect of over 65% in size
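Read-out: total well GFP (ex488/em500-530) summed from mean per-cell fluorescence. Cells: HEPG2 CAGA-GFP, 1% FBS DMEM, 18 h at 37 degrees C with 500 pg/mL final TGF-beta. Unstimulated wells served as the full-inhibition control; stimulated DMSO wells = 0%.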
DT40 TDP1 CPT: growth inhibition of DT40 Tdp1-/-;hTDP1 cells with camptothecin (screen for TDP1 inhibitors); hit rate 12% among 420,000; chicken DT40 Tdp1-/-;hTDP1 cells + 20 nM CPT, ATP luminescence, 48 h; Potency, µM (highest dose often 46.2 µM), for inactives: at the highest dose activity change, negative = growth inhibition, most hits filed as inhibitors; AID 686979; also: % is scaled to controls: 0 for no effect and ±100 for the full control effect; nearly all actives have a fitted effect of over 55% in size
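Chicken DT40 Tdp1-/- cells complemented with human TDP1, 400 cells/well, exposed to compounds plus 20 nM camptothecin for at least 48 h at 37 C; viability read as ATP content by CellTiter-Glo luminescence.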
HepG2 tox: HepG2 cytotoxicity, counter-screen for TGF-b inhibitors | HepG2 CAGA-GFP viability, ATP luminescence, 18 h | Potency, µM (doses to about 46.1 µM), without a hit: top-dose activity change, negative = cytotoxicity, hits mostly cytotoxic | hit rate 0.76% among 410,000 | AID 588856
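HepG2 CAGA-GFP cells (1000/well, DMEM with 1% FBS) received compound, then TGF-beta at 500 pg/mL final, and were incubated 18 hours at 37 degrees C. Viability was read by CellTiter-Glo luminescence. Media-only wells were set as complete cell-killing and DMSO as no toxicity.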
HT1080NT lethal: kills 2HG-producing HT-1080-NT fibrosarcoma cells; HT-1080-NT fibrosarcoma viability, CellTiter-Glo ATP luminescence, 48 h; hit rate 1.6% among 360,000; Potency, µM (highest dose often 46.1 µM), for the others: at the highest dose activity, negative = less viability, usual class: cytotoxic;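 also: NT is the 2HG producing partner of a matched IDH1 knockdown line; 0% = DMSO-treated cells and -100% = media-only wells without cells; nearly all actives have a fitted effect of over 55% in size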
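HT-1080-NT; 750 cells/well; 5% FBS RPMI; 48 h compound, 37 degrees C; CellTiter-Glo luminescence; curve fitting and curve-class assignment.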
HT1080 IDH1KD tx: toxicity to HT-1080 IDH1 knockdown cells (counter line); HT-1080 IDH1 knockdown viability, ATP luminescence, 48 h; Potency, µM (doses to about 46.1 µM), for inactives: at the top dose activity, negative = toxicity, usual class: cytotoxic; hit rate 2% among 360,000;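 also: 0% = DMSO wells and -100% = cell-free medium wells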
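CellTiter-Glo luminescence after 48 h compound exposure at 37 degrees C of IDH1-knockdown HT-1080 cells in 5% FBS RPMI. %Activity scaled between DMSO wells and cell-free media wells, with curves fitted and assigned curve classes.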
An asterisk follows results filed as active; [ ] = remark or other dose. Calls follow the shape of the dose curve; as a rule, active = well fitted curve in the direction sought with a large enough effect; inconclusive = small, poorly fitted or top-dose-only effect, or another doubt; inactive = no such curve, though single readings can be large; an effect the other way counts as inactive or inconclusive. Potency is read from the fitted curve at half-maximal effect.

What do the screens show for `C[C@]12CC[C@H]3C(CCC4(O)CC(O)CC[C@]34C=O)C1=CC[C@H]2c1ccc(=O)oc1` (some centres not stated)?
DT40 TDP1 no CPT: -29.6%; TGFb SMAD3 inh: inconclusive; DT40 TDP1 CPT: -2.6%; HepG2 tox: 7.08µM*; HT1080NT lethal: 13µM*; HT1080 IDH1KD tx: 5.8µM*

What do the screens show for `C[C@]12CCC3[C@@H](CC[C@@H]4C[C@H](O)CC[C@]34C)[C@@H]1CCC2=O` (some centres not stated)?
DT40 TDP1 no CPT: inconclusive; TGFb SMAD3 inh: -6.6%; DT40 TDP1 CPT: inconclusive; HepG2 tox: -14.4%; HT1080NT lethal: 13.2%; HT1080 IDH1KD tx: -2.2%

How did c1cc2c(cc1C1OC[C@@H]3C(c4ccc5c(c4)OCO5)OCC13)OCO2 (some centres not stated) do in these assays?
DT40 TDP1 no CPT: inconclusive; DT40 TDP1 CPT: -25.3%

Results for COc1ccc(-[n+]2c(-c3ccccc3)cc(-c3ccc(C)cc3)cc2-c2ccccc2)cc1 ?
DT40 TDP1 no CPT: 1.16µM*; TGFb SMAD3 inh: 7.08µM*; DT40 TDP1 CPT: 2.59µM*; HepG2 tox: -33.4%; HT1080NT lethal: 4.61µM*; HT1080 IDH1KD tx: 2.59µM*

Results for CC1O[C@@H](OC2CC[C@@]3(C=O)C4CC[C@]5(C)C(C6=CC(=O)OC6)CC[C@@]5(O)C4CC[C@]3(O)C2)C(O)C(O)C1O (some centres not stated) ?
DT40 TDP1 no CPT: 0.581µM*; DT40 TDP1 CPT: 0.461µM*

What do the screens show for `C=CCC1([C@H](C)CCC)C(=O)NC(=O)NC1=O`?
DT40 TDP1 no CPT: -25.6%[92.5 µM]; DT40 TDP1 CPT: -20.1%[92.5 µM]

How did NS(=O)(=O)c1ccc(CCNC(=O)c2ccc(Cl)c(S(=O)(=O)N3CCCCC3)c2)cc1 do in these assays?
DT40 TDP1 no CPT: 23.1µM*; TGFb SMAD3 inh: inconclusive; DT40 TDP1 CPT: inconclusive; HepG2 tox: -29.8%; HT1080NT lethal: -40.6%; HT1080 IDH1KD tx: -3.6%

Results for CCOc1ccc(CCNC(=O)c2cnc3sc(N4CCCC4)nn3c2=O)cc1 ?
DT40 TDP1 no CPT: 2.31µM*; TGFb SMAD3 inh: inconclusive; DT40 TDP1 CPT: 6.51µM*; HepG2 tox: -8.3%

Results for COC(=O)C1=C(c2cccc(OCc3ccccc3)c2)C[C@@H]2CC[C@H]1N2C(=O)NCc1ccc([N+](=O)[O-])cc1 ?
DT40 TDP1 no CPT: 23.1µM*; TGFb SMAD3 inh: -9.2%; DT40 TDP1 CPT: 18.4µM*; HepG2 tox: 0.7%; HT1080NT lethal: 12.4%; HT1080 IDH1KD tx: -13.9%

How did C[C@]12CC[C@H](O)C[C@H]1CCC1C2CC[C@]2(C)[C@@H](c3ccc(=O)oc3)C[C@H]3O[C@]132 (some centres not stated) do in these assays?
DT40 TDP1 no CPT: inconclusive; TGFb SMAD3 inh: 7.94µM*; DT40 TDP1 CPT: inconclusive; HepG2 tox: 6.31µM*

How did COC(=O)C1=C(c2cc3ccccc3o2)C[C@@H]2CC[C@H]1N2C(=O)NCCCOC(C)C do in these assays?
DT40 TDP1 no CPT: 11.6µM*; TGFb SMAD3 inh: 0.4%; DT40 TDP1 CPT: inconclusive; HepG2 tox: -1.8%; HT1080NT lethal: 7.1%; HT1080 IDH1KD tx: -5.6%

What do the screens show for `CCCN(CCC)C(=O)Cc1c(-c2ccc(Cl)cc2)nc2ccc(Cl)cn12`?
DT40 TDP1 no CPT: inconclusive; DT40 TDP1 CPT: -7.7%

How did CCC(c1nnnn1-c1ccc(OC)cc1)N1CCC2(CC1)C(=O)NCN2c1ccccc1 (configuration not stated) do in these assays?
DT40 TDP1 no CPT: 10.3µM*; TGFb SMAD3 inh: -1.1%; DT40 TDP1 CPT: inconclusive; HepG2 tox: -4.3%; HT1080NT lethal: -14.5%; HT1080 IDH1KD tx: -12.3%

What do the screens show for `C[C@H](CN1CCOCC1)C(C(=O)N1CCCC1)(c1ccccc1)c1ccccc1`?
DT40 TDP1 no CPT: 41.8µM*; DT40 TDP1 CPT: inconclusive

What do the screens show for `O=C1NCN(c2ccccc2)C12CCN(C(c1ccnc3ccccc13)c1nnnn1C1CCCCC1)CC2` (configuration not stated)?
DT40 TDP1 no CPT: inconclusive; TGFb SMAD3 inh: -27.2%; DT40 TDP1 CPT: inconclusive; HepG2 tox: 4.8%; HT1080NT lethal: 22.1%; HT1080 IDH1KD tx: 6.1%

How did O=C1CC(c2ccc(F)cc2)c2c(c3ccccc3oc2=O)O1 (configuration not stated) do in these assays?
DT40 TDP1 no CPT: -5.0%; TGFb SMAD3 inh: 14.6%; DT40 TDP1 CPT: -7.8%; HepG2 tox: -5.2%

How did CCOC(=O)C12C(=O)OCC1C2c1ccccc1 (configuration not stated) do in these assays?
DT40 TDP1 no CPT: -13.7%; DT40 TDP1 CPT: 6.9%; HT1080NT lethal: 21.6%; HT1080 IDH1KD tx: 15.9%

What do the screens show for `O=C(Nc1ccon1)c1cccn(Cc2ccccc2)c1=O`?
DT40 TDP1 no CPT: inconclusive; TGFb SMAD3 inh: -5.1%; DT40 TDP1 CPT: -11.0%; HepG2 tox: -23.7%

What do the screens show for `COC(=O)C1=C(c2ccc(OC)c(OC)c2)C[C@@H]2CC[C@H]1N2C(=O)NCc1cc(C)oc1C(F)(F)F`?
DT40 TDP1 no CPT: -22.9%; TGFb SMAD3 inh: 6.8%; DT40 TDP1 CPT: -7.9%; HepG2 tox: -18.0%; HT1080NT lethal: 8.5%; HT1080 IDH1KD tx: 11.3%

How did Cc1ccc2c(c1)C1CN(C)CCC1N2C(=O)CCCN1C(=O)c2cccc3cccc(c23)C1=O (configuration not stated) do in these assays?
DT40 TDP1 no CPT: inconclusive; TGFb SMAD3 inh: inconclusive; DT40 TDP1 CPT: -10.7%; HepG2 tox: -24.3%; HT1080 IDH1KD tx: inconclusive

What do the screens show for `Cc1cccc(-n2c(C)nc3ccccc3c2=O)c1C`?
DT40 TDP1 no CPT: 20.6µM*; TGFb SMAD3 inh: 7.5%; DT40 TDP1 CPT: 5.8µM*; HepG2 tox: -2.5%; HT1080NT lethal: -17.5%; HT1080 IDH1KD tx: -6.3%

What do the screens show for `CCN(CC)S(=O)(=O)c1ccc(C)c(NCC(=O)Nc2ccc(C#N)c(Cl)c2)c1`?
DT40 TDP1 no CPT: 14.6µM*; TGFb SMAD3 inh: inconclusive; DT40 TDP1 CPT: 16.4µM*; HepG2 tox: -21.4%; HT1080NT lethal: -23.5%; HT1080 IDH1KD tx: inconclusive
